Screening data from PubChem.
Y pestis TopoI: Yersinia pestis topoisomerase I inhibitors, primary screen, biochemical, cleavage product accumulation, plate reader, single point | AID 504884, 2011 | activity, % at 10 µM | 360,000 compounds, 0.064% hits | Y. pestis Topo-I cleavage product accumulation; in the data active = activity above about 50%, passing the limit was not always enough
PrP UTR inh: inhibition of PrP 5' UTR reporter expression. cell-based PrP 5' UTR mRNA reporter, plate reader. inhibition, % (no concentration beside the values). 340,000 compounds, 0.35% hits. AID 488862, 2010; in the data active = inhibition above about 52%; note: 0 = median of the neutral control wells
PfHsp40 rescue: rescue of yeast from PfHsp40 toxicity, primary screen, S. cerevisiae, ATP luminescence; S. cerevisiae expressing PfHsp40, growth rescue; 340,000 compounds, 0.68% hits; growth rescue, % at 12.5 µM; AID 504582, 2011; in the data active = growth rescue above about 28%, passing the limit was not always enough;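 note: yeast W303a lacking pdr1 and pdr3 grown in galactose medium; growth measured after three days at 30 °C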
BJeLR viability: MLPCN primary cell-based screen for lethality selective to Ras in HRASV12 cells; BJeLR (HRASV12) viability, CellTiter-Glo ATP luminescence, 48 h; inhibition, % (no concentration beside the values); 300,000 compounds, 0.17% hits; AID 1554, 2009; in the data active = inhibition above about 50%
PrPC TRFRET: inhibitors of human cell surface prion protein PrPC, primary screen, cell-based, TR-FRET | Major prion protein (Homo sapiens), P04156 | TR-FRET read-out | inhibition, % at 13.8 µM | 370,000 compounds, 0.43% hits | AID 720596, 2013; in the data active = inhibition above about 24%; note: 0% = median of the test wells and 100% = reference compound wells
CCHFV vOTU inh: CCHFV vOTU protease inhibitors, primary screen, biochemical, Pep-AMC substrate, fluorescence. AID 651958, 2012. 370,000 compounds, 0.55% hits. inhibition, % at 11.5 µM; in the data active = inhibition above about 30%; note: 0% = vehicle wells with enzyme and 100% = no enzyme wells
* = called active by the depositor; ! = repeats disagree. Hits are enriched below; roughly 2% of the tested compounds scored in any of these assays.

What do the screens show for `CCOC(=O)c1ccc(N2C(=O)CC(N3CCC(O)(c4ccc(Br)cc4)CC3)C2=O)cc1` (stereo not drawn)?
Y pestis TopoI: 1.3; PrP UTR inh: -9.0; PfHsp40 rescue: 0.1; BJeLR viability: -5.0; PrPC TRFRET: 7.8; CCHFV vOTU inh: 3.6

What do the screens show for `Cc1sc2c(c1C)C(O)=C(C(=O)Nc1ccccc1)S(=O)(=O)N2C`?
Y pestis TopoI: 3.7; PrP UTR inh: -7.1; PfHsp40 rescue: 153.2*; BJeLR viability: 2.2; PrPC TRFRET: -0.5; CCHFV vOTU inh: 7.4

What do the screens show for `Cc1ccc(S(=O)(=O)NC(=O)Nc2ccc(N(C)C)cc2)cc1`?
Y pestis TopoI: 3.9; PrP UTR inh: -32.6; PfHsp40 rescue: 0.5; BJeLR viability: -13.6; PrPC TRFRET: -30.1; CCHFV vOTU inh: 50.4*

What do the screens show for `COCCCNC1=C(Cl)C(=O)c2ccccc2C1=O`?
Y pestis TopoI: -7.0; PrP UTR inh: -41.6; PfHsp40 rescue: -1.1; BJeLR viability: 0.7; PrPC TRFRET: -42.9; CCHFV vOTU inh: 12.3

How did [O-]c1ccccc1-[n+]1c(-c2ccccc2)cc(-c2ccccc2)cc1-c1ccccc1 do in these assays?
Y pestis TopoI: 8.4; PrP UTR inh: -1.3; PfHsp40 rescue: 1.5; BJeLR viability: 63.2*; PrPC TRFRET: -4.8; CCHFV vOTU inh: 6.2

Results for CC1CN(c2ccc([N+](=O)[O-])c3cccnc23)CC(C)N1 (stereo not drawn) ?
Y pestis TopoI: -12.8; PrP UTR inh: -13.3; PfHsp40 rescue: 0.1; BJeLR viability: 6.6; PrPC TRFRET: -42.2; CCHFV vOTU inh: 31.6*

Results for CCCCOCCCNC(=O)C[C@@H]1C[C@@]2(C(=O)OC)CC(C)(C)CC=C2N(CCc2ccc(OC)c(OC)c2)C1=O ?
PrPC TRFRET: 5.2; CCHFV vOTU inh: 17.3

Results for CCOC(=O)[C@]12Cc3cc(Cl)ccc3[C@H]1N(C)C(=O)c1cc(OC)ccc12 ?
PrPC TRFRET: -5.1; CCHFV vOTU inh: 18.6

How did CC1CCC2(CC1)CCN(CCCOC(=O)Nc1cccc(F)c1)C2=O (stereo not drawn) do in these assays?
PrPC TRFRET: 13.7; CCHFV vOTU inh: 8.1

Results for Cc1ccc(C(=O)N2CCN(c3ccccc3Cl)CC2)cc1[N+](=O)[O-] ?
Y pestis TopoI: 26.9; PrP UTR inh: -28.2; PfHsp40 rescue: 110.7*; BJeLR viability: -10.0; PrPC TRFRET: 4.6; CCHFV vOTU inh: 0.8

What do the screens show for `CCCC(=O)NC(c1ccccc1OC)c1ccc2cccnc2c1O` (stereo not drawn)?
Y pestis TopoI: 1.4; PrP UTR inh: 30.1; PfHsp40 rescue: 374.0*; BJeLR viability: 18.4

How did Cn1c(SCC(=O)NCc2cccs2)nnc1-c1ccncc1 do in these assays?
Y pestis TopoI: 55.6*; PrP UTR inh: -7.6; PfHsp40 rescue: -1.5; BJeLR viability: -5.6; PrPC TRFRET: 3.2; CCHFV vOTU inh: -5.7

How did CC(=O)c1c(C)[nH]c(C(=O)Nc2nc(-c3ccc(Cl)cc3)cs2)c1C do in these assays?
Y pestis TopoI: -11.7; PrP UTR inh: -18.9; PfHsp40 rescue: 0.1; BJeLR viability: 5.5; PrPC TRFRET: 2.4; CCHFV vOTU inh: -0.8

What do the screens show for `COC(=O)c1cn(-c2ccc(-c3noc4c3C(=O)N(CC(=O)N3CCOCC3)CC4)cc2)nn1`?
PrPC TRFRET: 1.4; CCHFV vOTU inh: -8.4

What do the screens show for `COc1cccc(CNC(=O)CSc2ccc(-c3ccccn3)nn2)c1`?
Y pestis TopoI: 2.7; PrP UTR inh: 2.2; PfHsp40 rescue: 357.4*; BJeLR viability: -4.0; PrPC TRFRET: -1.5; CCHFV vOTU inh: -11.9

Results for CCCCCCC(=O)NC1CCCCN(Cc2ccc(C)cc2)C1=O (stereo not drawn) ?
PrPC TRFRET: 7.2; CCHFV vOTU inh: 4.6

Results for CCOC(=O)[C@]12CCCCC/C=C\1N(CCc1ccc(Cl)cc1)C(=O)[C@H]2CC(=O)NCCc1ccccc1OC ?
PrPC TRFRET: -0.3; CCHFV vOTU inh: 8.6

Results for Cc1ccc(NC(=S)Nc2cccc3cnccc23)cc1 ?
Y pestis TopoI: -1.8; PrP UTR inh: -27.0; PfHsp40 rescue: -2.1; BJeLR viability: 0.7; PrPC TRFRET: 3.0; CCHFV vOTU inh: 11.8

What do the screens show for `COc1ccc(Cc2nnc3n2N=C(c2cc4ccccc4o2)CS3)cc1OC`?
Y pestis TopoI: 54.2*; PrP UTR inh: 6.6; PfHsp40 rescue: 6.3; BJeLR viability: 1.5; PrPC TRFRET: -1.0; CCHFV vOTU inh: 6.1

What do the screens show for `c1coc(-c2nc3c4ccccc4ccn3c2Cc2ccsc2)c1`?
PrPC TRFRET: 7.7; CCHFV vOTU inh: 9.0

What do the screens show for `COc1ccccc1NC(=O)CSc1ccc(-c2ccccn2)nn1`?
Y pestis TopoI: 11.8; PrP UTR inh: -17.2; PfHsp40 rescue: -1.5; BJeLR viability: -10.1; PrPC TRFRET: 8.8; CCHFV vOTU inh: 26.8

How did O=C(NC1CCCCN(Cc2ccc(Cl)cc2)C1=O)c1ccc2ccccc2c1 (stereo not drawn) do in these assays?
PrPC TRFRET: 5.5; CCHFV vOTU inh: 8.6

Results for CCN(CC)S(=O)(=O)c1cccc(C(=O)NCC(c2ccccc2)N(C)C)c1 (stereo not drawn) ?
Y pestis TopoI: 16.5; PrP UTR inh: -0.3; PfHsp40 rescue: 96.9*; BJeLR viability: 19.6; PrPC TRFRET: -10.0; CCHFV vOTU inh: -1.2

What do the screens show for `S=C1Cc2ccccc2N1`?
Y pestis TopoI: -9.3; PrP UTR inh: -0.3; PfHsp40 rescue: 0.1; BJeLR viability: -5.4; PrPC TRFRET: 40.8*; CCHFV vOTU inh: 99.8*

Results for Cc1ccc(C)c(S(=O)(=O)Nc2ccc(O)c(C(=O)O)c2)c1 ?
Y pestis TopoI: 21.8; PrP UTR inh: -8.3; PfHsp40 rescue: -0.7; BJeLR viability: -11.7; PrPC TRFRET: -4.8; CCHFV vOTU inh: -3.0

Results for COc1ccc(S(=O)(=O)N(CC(=O)N/N=C/c2cccs2)c2cc(C)cc(C)c2)cc1OC ?
Y pestis TopoI: 9.1; PrP UTR inh: -5.6; PfHsp40 rescue: 47.6*; BJeLR viability: -9.2; PrPC TRFRET: 4.2; CCHFV vOTU inh: -3.0

How did Cc1ccc(COc2ccc(Br)cc2/C=N/O)cc1 do in these assays?
Y pestis TopoI: -8.3; PrP UTR inh: -78.6; PfHsp40 rescue: 449.9*; BJeLR viability: 2.5; PrPC TRFRET: 1.7; CCHFV vOTU inh: 9.9

What do the screens show for `O=c1[nH]c(CN2CCN(c3ccccc3O)CC2)nc2scc(-c3ccccc3Cl)c12`?
Y pestis TopoI: 16.5; PrP UTR inh: -3.6; PfHsp40 rescue: 29.3*; BJeLR viability: 3.7; PrPC TRFRET: 7.4; CCHFV vOTU inh: 8.9
